Test results reported in PubChem BioAssay (Tox21).
Where “and” joins values, the source holds several entries; their conditions need not be identical. Identical values can stand only once. Results filed as inconclusive are left out. Entries that show only a call come without a potency. Some structures have more than one record in an assay (separate samples or runs), and their calls can disagree. Calls of active or inactive are those of the source. Unless noted, calls come from the whole dose curve; as a rule, active = well fitted curve in the direction sought with a large enough effect in the repeat runs; inconclusive = weak or mixed curves; inactive = no such curve, though single readings can be large; an effect the other way counts as inactive or inconclusive.

Tests used:
[1] = qHTS assay to identify small molecule antagonists of the estrogen related receptor (ERR) signaling pathway from Tox21 library - cell viability counter screen (AID 1224834); note: nearly all actives have a fitted effect of over 30% in size; note: potency is the fitted concentration of half-maximal effect
In short: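 ERR reporter cells were plated 6 h before compound addition, then exposed to test compounds in DMSO for 17.5 h at 37 C. Viability was read as CellTiter-Fluor fluorescence after a 30-minute incubation at 37 C.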

[2] = target: Luciferin 4-monooxygenase (Photinus pyralis) (UniProt P08659); experiment: qHTS assay to identify small molecule inhibitors of firefly luciferase (AID 1224835); note: nearly all actives have a fitted effect of over 25% in size; note: potency is the fitted concentration of half-maximal effect
Luciferin 4-monooxygenase (Photinus pyralis), sequence (P08659 whole entry, looked up): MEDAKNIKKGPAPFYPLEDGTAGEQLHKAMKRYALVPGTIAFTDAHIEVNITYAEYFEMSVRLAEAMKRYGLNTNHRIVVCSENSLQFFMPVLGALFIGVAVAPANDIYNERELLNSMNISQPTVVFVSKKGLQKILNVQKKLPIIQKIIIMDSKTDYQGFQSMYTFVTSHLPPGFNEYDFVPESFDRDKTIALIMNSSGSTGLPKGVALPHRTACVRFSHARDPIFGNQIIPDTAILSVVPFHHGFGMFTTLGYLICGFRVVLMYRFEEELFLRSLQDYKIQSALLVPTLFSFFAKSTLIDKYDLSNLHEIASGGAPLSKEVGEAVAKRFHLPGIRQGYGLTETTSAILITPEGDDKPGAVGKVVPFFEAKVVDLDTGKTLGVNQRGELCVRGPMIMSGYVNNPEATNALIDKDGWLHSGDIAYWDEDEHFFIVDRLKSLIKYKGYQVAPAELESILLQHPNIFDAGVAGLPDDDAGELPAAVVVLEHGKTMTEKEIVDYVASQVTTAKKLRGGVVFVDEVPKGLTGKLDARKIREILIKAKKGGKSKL
In short: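 Quantitative HTS format; KM concentrations of both substrates. Purified P. pyralis FLuc activity quantified from luminescence images.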

[3] = qHTS assay to identify small molecule agonists of the constitutive androstane receptor (CAR) signaling pathway - cell viability counter screen (AID 1224836); note: nearly all actives have a fitted effect of over 45% in size; note: potency is the fitted concentration of half-maximal effect
In short: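 Compound titrations (15 concentrations) went onto HepG2-CYP2B6-hCAR cells 4 h after seeding, alongside PK11195 at a final 0.75 uM; a 23 h, 37 C/5% CO2 incubation preceded CellTiter-Fluor viability measurement.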

[4] = qHTS assay to identify small molecule antagonists of the constitutive androstane receptor (CAR) signaling pathway - cell viability counter screen (AID 1224837); note: nearly all actives have a fitted effect of over 45% in size; note: potency is the fitted concentration of half-maximal effect
In short: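 HepG2 cells stably expressing hCAR and a CYP2B6-2.2kb reporter were plated and pre-incubated 4 hr at 37 C/5% CO2, then given compounds at 15 concentrations plus 50 nM CITCO (final). After 23 hr, viability was read by CellTiter-Fluor fluorescence.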

[5] = target: Nuclear receptor subfamily 1 group I member 3 (Homo sapiens) (UniProt Q14994); experiment: qHTS assay to identify small molecule antagonists of the constitutive androstane receptor (CAR) signaling pathway (AID 1224838); note: nearly all actives have a fitted effect of over 40% in size; note: potency is the fitted concentration of half-maximal effect
Nuclear receptor subfamily 1 group I member 3 (Homo sapiens), sequence (Q14994 whole entry, looked up): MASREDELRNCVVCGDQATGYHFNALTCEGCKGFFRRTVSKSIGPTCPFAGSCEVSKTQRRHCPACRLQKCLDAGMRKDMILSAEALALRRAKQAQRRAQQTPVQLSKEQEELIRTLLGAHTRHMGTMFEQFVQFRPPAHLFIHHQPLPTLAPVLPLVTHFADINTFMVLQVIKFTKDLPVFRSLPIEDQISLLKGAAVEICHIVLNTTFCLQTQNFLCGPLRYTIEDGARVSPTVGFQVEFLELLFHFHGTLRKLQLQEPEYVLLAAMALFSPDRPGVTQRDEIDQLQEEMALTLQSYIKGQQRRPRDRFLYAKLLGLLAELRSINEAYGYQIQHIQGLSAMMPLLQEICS
In short: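 HepG2 cells stably co-transfected with hCAR and a CYP2B6-2.2kb luciferase reporter were seeded 4 h before compound addition at 15 concentrations. Cells were stimulated with 50 nM CITCO (final) for 24 h at 37 C; luciferase luminescence was then read.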

[6] = target: Nuclear receptor subfamily 1 group I member 3 (Homo sapiens) (UniProt Q14994); experiment: qHTS assay to identify small molecule agonists of the constitutive androstane receptor (CAR) signaling pathway (AID 1224839); note: nearly all actives have a fitted effect of over 15% in size; note: potency is the fitted concentration of half-maximal effect;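 for activation: HepG2 cells stably carrying human CAR and a CYP2B6 luciferase reporter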
In short: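 In this screen, CAR-driven CYP2B6 promoter activity is measured by luminescence in HepG2-CYP2B6-hCAR cells after 24 h with test compounds and 0.75 uM PK11195 (final concentration).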

[7] = qHTS assay to identify small molecule antagonists of the estrogen related receptor signaling pathway with the pleiotropic PPARgamma coactivator (PGC) from Tox21 10K library - cell viability counter screen (AID 1224840; active = well fitted cell-killing curve with a large enough effect in the repeat runs, not every such curve was filed as active; note: nearly all actives have a fitted effect of over 40% in size; note: potency is the fitted concentration of half-maximal effect)
In short: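 PGC/ERR cells were seeded at 2,000 cells/well and left 6 hours at 37 C/5% CO2 before pin-tool addition of compounds in DMSO. After 17.5 hours at 37 C, CellTiter-Fluor was added and fluorescence read 30 minutes later.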

[8] = qHTS assay to identify small molecule antagonists of the estrogen related receptor signaling pathway with the pleiotropic PPARgamma coactivator (PGC) from Tox21 10K library (AID 1224841; call rule not given here; note: actives are mostly falling curves and most rising ones were filed inactive; nearly all actives have a fitted effect of over 50% in size; note: potency is the fitted concentration of half-maximal effect)
In short: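 PGC/ERR reporter cells were seeded at 2,000 cells/well and held 6 hours at 37 C/5% CO2 before pin-tool addition of compounds in DMSO. After 18 hours at 37 C, One-Glo was added and luminescence read after 30 minutes at room temperature.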

[9] = qHTS assay to identify small molecule agonists of the hypoxia (HIF-1) signaling pathway - cell viability counter screen (AID 1224844; calls by dose curve; note: nearly all actives have a fitted effect of over 50% in size; note: potency is the fitted concentration of half-maximal effect)
In short: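 HRE-bla ME-180 cells in medium with 0.5% dialyzed FBS were preincubated 5 hrs at 37C, exposed to compounds for 17 hrs, then viability was read as CellTiter-Glo luminescence after 30 min at room temperature, in the reporter wells.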

[10] = qHTS assay to identify small molecule agonists of H2AX (AID 1224845; active = well fitted activation curve with a large enough effect in the signal ratio in the repeat runs, not every such curve was filed as active; the % refers to the signal ratio; note: potency is the fitted concentration of half-maximal effect)
In short: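 Wild-type CHO-K1 cells plated overnight, then exposed 3 hr at 37C to compounds at 15 concentrations (0.76% DMSO). Lysed, then HTRF anti-pH2AX(S139)-cryptate/anti-H2AX-d2 detection after 24 hr at room temperature; emissions 665 and 620 nm.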

[11] = qHTS assay to identify small molecule agonists of H2AX - cell viability counter screen (AID 1224847; calls by dose curve; note: nearly all actives have a fitted effect of over 30% in size; note: potency is the fitted concentration of half-maximal effect)
In short: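 Read-out: CellTiter-Glo luminescence, 30 min RT. Cells: wild-type CHO-K1, 1000/well, 10% FBS, plated overnight at 37C. Treatment: 15 concentrations, 3 hr, 37C, 0.76% DMSO.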

[12] = qHTS assay to identify small molecule antagonists of the estrogen related receptor (ERR) signaling pathway from Tox21 library (AID 1224848); note: nearly all actives have a fitted effect of over 50% in size; note: potency is the fitted concentration of half-maximal effect
In short: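 Screening used an ERR reporter line supplied by NTP, exposed for 18 h at 37 C to library compounds delivered in DMSO. Signal was luciferase luminescence developed with ONE-Glo at room temperature for 30 min.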

[13] = qHTS assay to identify small molecule agonists of the estrogen related receptor (ERR) signaling pathway from Tox21 library (AID 1224849; calls by dose curve; note: nearly all actives have a fitted effect of over 15% in size); conditions: ERR reporter cell line, ONE-Glo luciferase, 18 h; at 92.4 µM (top of the series) unless noted
In short: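 ERR reporter cell line (NTP) seeded, rested 6 h at 37 C/5% CO2, then pinned with Tox21 compounds in DMSO. After 18 h at 37 C, ONE-Glo luciferase luminescence was read following 30 min at room temperature.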

[14] = qHTS RealTime-Glo MT Cell Viability Assay in HepG2 cells - 24 hour (AID 1224867); note: nearly all actives have a fitted effect of over 50% in size; note: potency is the fitted concentration of half-maximal effect
In short: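 Compound treatment began 5 h after plating HepG2 cells (600/well) with NanoLuc luciferase and prosubstrate. Plates stayed at 37 C for 40 h; luminescence was captured at six time points, 0 h through 40 h.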

[15] = qHTS RealTime-Glo MT Cell Viability Assay in HEK293 cells - 32 hour (AID 1224868); note: nearly all actives have a fitted effect of over 50% in size; note: potency is the fitted concentration of half-maximal effect
In short: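 Quantitative high-throughput screen of the Tox21 10K library in HEK293: cells and RealTime-Glo reagents plated together, compound added at 5 h, luminescence monitored through 40 h at 37 C.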

[16] = A CellTox Green Cytotoxicity Assay to monitor cytotoxicity in HEK293 cells - 0 hour (AID 1224869); note: nearly all actives have a fitted effect of over 50% in size; note: potency is the fitted concentration of half-maximal effect
In short: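 HEK293 cells premixed with CellTox Green dye were seeded at 600 cells/well and left 5 h at 37 C/5% CO2 before pin transfer of 23 nL compound in DMSO. Fluorescence from dye bound to dead-cell DNA was read during 40 h treatment.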

[17] = qHTS assay to identify small molecule agonists of the estrogen related receptor signaling pathway with the pleiotropic PPARgamma coactivator (PGC) from Tox21 10K library (AID 1224842); note: nearly all actives have a fitted effect of over 15% in size; note: potency is the fitted concentration of half-maximal effect
In short: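 PGC/ERR reporter cells (NTP line) were seeded 2,000 per well, rested 6 h at 37 C/5% CO2, then pin-dosed with compounds in DMSO for 18 h at 37 C; luciferase read by One-Glo luminescence after 30 min at room temperature.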

[18] = target: Thyrotropin receptor (Homo sapiens) (UniProt P16473); experiment: qHTS assay to identify small molecule agonists of the thyroid stimulating hormone receptor (TSHR) signaling pathway (AID 1224843; calls by dose curve; note: nearly all actives have a fitted effect of over 45% in size)
Thyrotropin receptor (Homo sapiens), sequence (P16473 whole entry, looked up): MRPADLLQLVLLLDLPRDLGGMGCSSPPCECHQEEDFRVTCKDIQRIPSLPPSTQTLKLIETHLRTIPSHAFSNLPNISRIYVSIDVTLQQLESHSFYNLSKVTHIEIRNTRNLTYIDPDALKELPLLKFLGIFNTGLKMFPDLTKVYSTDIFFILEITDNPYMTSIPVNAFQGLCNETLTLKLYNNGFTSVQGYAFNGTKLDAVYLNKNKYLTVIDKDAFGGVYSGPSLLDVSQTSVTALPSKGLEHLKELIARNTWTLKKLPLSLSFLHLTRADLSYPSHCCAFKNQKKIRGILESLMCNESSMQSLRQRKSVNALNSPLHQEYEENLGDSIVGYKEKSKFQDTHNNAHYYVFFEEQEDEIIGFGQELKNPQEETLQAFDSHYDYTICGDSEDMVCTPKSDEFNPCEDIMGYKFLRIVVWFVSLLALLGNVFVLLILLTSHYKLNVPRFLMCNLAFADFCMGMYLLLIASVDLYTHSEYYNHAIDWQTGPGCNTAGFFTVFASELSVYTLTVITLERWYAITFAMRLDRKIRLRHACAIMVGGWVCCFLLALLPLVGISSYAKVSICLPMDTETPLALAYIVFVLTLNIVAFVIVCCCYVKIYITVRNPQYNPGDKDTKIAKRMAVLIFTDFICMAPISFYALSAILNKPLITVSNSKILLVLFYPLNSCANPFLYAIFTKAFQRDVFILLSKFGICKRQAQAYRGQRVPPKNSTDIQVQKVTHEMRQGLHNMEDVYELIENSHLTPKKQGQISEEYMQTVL
In short: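 Cell line HEK293 with TSHR; density 800/well. Exposure 30 min RT. Readout HTRF cAMP (cAMP-d2/anti-cAMP-cryptate), 1 h RT before reading.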

[19] = qHTS assay to identify small molecule agonists of the hypoxia (HIF-1) signaling pathway (AID 1224846; active = well fitted activation curve with a large enough effect in the signal ratio in the repeat runs, not every such curve was filed as active; the % refers to the signal ratio)
In short: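 HRE-bla ME-180 cells (beta-lactamase reporter under hypoxia response element) were plated at 2,000 cells/well in medium with 0.5% dialyzed FBS, rested 5 hrs, then given compounds in DMSO for 17 hrs at 37C, 5% CO2. Reporter induction was read with CCF4-AM FRET substrate.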

[20] = qHTS RealTime-Glo MT Cell Viability Assay in HepG2 cells - 40 hour (AID 1224870); note: nearly all actives have a fitted effect of over 50% in size; note: potency is the fitted concentration of half-maximal effect
In short: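 HepG2 cells mixed with RealTime-Glo MT reagents (NanoLuc plus cell-permeant prosubstrate) were seeded at 600 cells/well, incubated 5 h at 37 C/5% CO2, then pinned with compounds in DMSO; nonlytic luminescence tracked viability during 40 h treatment.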

SMILES	Potency [1]	Potency [2]	Potency [3]	Potency [4]	Potency [5]	Potency [6]	Potency [7]	Potency [8]	Potency [9]	Potency [10]	Potency [11]	Potency [12]	activity change, positive = activation [13]	Potency [14]	Potency [15]	Potency [16]	Potency [17]	Potency [18]	Potency [19]	Potency [20]
CCC[CH2][Sn]([CH2]CCC)([CH2]CCC)[CH2]CCC	27.3 µM (active)	inactive	15.4 µM (active)	24.3 µM (active)	9.69 µM (active)	inactive	17.2 µM (active)	inactive	11 µM (active)	8 µM (active)	14.2 µM (active)	13.7 µM (active)	-63.4% (inactive)	6.16 µM (active)	8.71 µM (active)	49 µM (active)	–	–	–	–
c1ccc(N=NNc2ccccc2)cc1	39.9 µM (active) and 27.3 µM (active)	6.54 µM (active) and 6.33 µM (active)	inactive	inactive	inactive	28.3 µM (active) and 27.3 µM (active)	inactive	inactive	inactive	–	92.9 µM (active) and 101 µM (active)	inactive	51.9% (active) and 0.0484% (inactive)	inactive	–	inactive	25.2 µM (active) and inactive	inactive	inactive	inactive
CCOP(=O)(OCC)Oc1nc(Cl)c(Cl)cc1Cl	inactive	inactive	inactive	inactive	inactive	inactive	inactive	–	inactive	inactive	inactive	–	–	–	inactive	inactive	–	inactive	–	inactive
CCOP(=S)(OCC)Oc1cc(C)nc(N(CC)CC)n1	inactive	inactive	inactive	inactive	inactive	19.3 µM (active)	inactive	–	inactive	inactive	inactive	–	-21.1% (inactive)	inactive	inactive	inactive	inactive	–	inactive	inactive
Cc1ccn2nc(S(=O)(=O)Nc3c(F)cccc3F)nc2n1	inactive	inactive	inactive	inactive	inactive	inactive	inactive	inactive	inactive	inactive	inactive	inactive	1.87% (inactive)	inactive	inactive	inactive	inactive	inactive	inactive	inactive
Cc1c([N+](=O)[O-])c(C)c([N+](=O)[O-])c(C(C)(C)C)c1[N+](=O)[O-]	inactive	inactive	inactive	inactive	inactive	34.4 µM (active)	inactive	inactive	24.5 µM (active)	inactive	–	inactive	-4.01% (inactive)	inactive	–	inactive	inactive	–	inactive	–
CC(=O)[O][Pb]([c]1ccccc1)([c]1ccccc1)[c]1ccccc1	2.73 µM (active)	22.4 µM (active)	5.45 µM (active)	7.7 µM (active)	1.54 µM (active)	inactive	3.06 µM (active)	6.86 µM (active)	1.38 µM (active)	0.8 µM (active)	25.3 µM (active)	0.545 µM (active)	-77.1% (inactive)	1.1 µM (active)	–	inactive	inactive	–	–	0.871 µM (active)
